From PubChem BioAssay (EPA / NIEHS)
Inconclusive results are not listed. Active and inactive are the calls of the source. Rule for the calls, unless noted: active = hit-call score of the fitted dose curve at least 0.9, where 1 is the maximum; inactive = score below 0.9.

Tests used:
[1] = ATG_TCF_b_cat_CIS: Attagene CIS-FACTORIAL HepG2 Assay for human T-Cell-Factor with beta-catenin (TCF/b-cat) (AID 2282965); settings: HepG2 TCF/beta-catenin cis-reporter transcription, actives raise or lower the signal
In short: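 Endogenous transcription factor activity is captured through cis-promoter reporter constructs transiently introduced into human HepG2 liver cells. Induced reporter mRNA is measured after 24 h and fitted bidirectionally relative to DMSO.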

[2] = ATG_TAL_CIS: Attagene CIS-FACTORIAL HepG2 Assay for human TAL Basal Promoter (AID 2282966); settings: HepG2 Attagene cis-factorial TAL promoter reporter; actives raise or lower the signal;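 note: background control endpoint measuring basal TAL promoter reporter mRNA not a specific factor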
In short: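 HepG2, transient MRTU transfection, 24 h compound exposure; RNA → oligo(dT) RT → PCR → 6-FAM primer extension → HpaI digest → CE fluorescence. Bidirectional curve fit vs DMSO. Background-control readout.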

[3] = ATG_TGFb_CIS: Attagene CIS-FACTORIAL HepG2 Assay for human Transforming Growth Factor (TGF) (AID 2282967); settings: HepG2 Attagene CIS TGFb reporter, mRNA transcription; actives raise or lower the signal
In short: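 Transient MRTU transfection of HepG2 (FuGene 6). Dose 24 h. TriZol RNA, oligo(dT) RT, PCR, 6-FAM primer extension, HpaI cut, CE. Bidirectional fit, DMSO = baseline.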

[4] = molecular target: Nuclear receptor subfamily 1 group I member 3 (Homo sapiens) (UniProt Q14994); experiment: ATG_CAR_TRANS: Attagene TRANS-FACTORIAL HepG2 Assay for human Constitutive Androstane Receptor (CAR) (AID 2282969; active = hit-call score of the fitted dose curve at least 0.9, where 1 is the maximum;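 note: activators raise reporter mRNA above DMSO so AC50 marks induction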); settings: HepG2 Attagene TRANS-FACTORIAL CAR reporter
Nuclear receptor subfamily 1 group I member 3 (Homo sapiens), sequence (Q14994 whole entry, looked up, the tested form may be a part): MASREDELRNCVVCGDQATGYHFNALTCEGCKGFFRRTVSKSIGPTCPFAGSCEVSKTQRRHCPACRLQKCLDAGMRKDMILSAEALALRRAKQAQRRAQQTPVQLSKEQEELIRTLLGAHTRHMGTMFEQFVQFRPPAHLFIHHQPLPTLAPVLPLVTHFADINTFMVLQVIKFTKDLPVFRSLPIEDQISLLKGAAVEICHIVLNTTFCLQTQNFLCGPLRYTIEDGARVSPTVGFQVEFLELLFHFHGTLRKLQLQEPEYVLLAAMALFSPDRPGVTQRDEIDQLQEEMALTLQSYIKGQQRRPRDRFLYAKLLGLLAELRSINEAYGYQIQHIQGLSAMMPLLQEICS
In short: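 Signal is reporter mRNA induction relative to DMSO, measured 24 h after dosing by RT-PCR with fluorescent primer extension and capillary electrophoresis. Human HepG2 liver cells carried transiently transfected chimeric NR-Gal4/GAL4-UAS reporter constructs.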

[5] = molecular target: Estrogen receptor (Homo sapiens) (UniProt P03372); experiment: ATG_ERa_TRANS: Attagene TRANS-FACTORIAL HepG2 Assay for human Estrogen Receptor alpha (ERa) (AID 2282970; active = hit-call score of the fitted dose curve at least 0.9, where 1 is the maximum); settings: HepG2 Attagene TRANS ERa GAL4 reporter, mRNA
Estrogen receptor (Homo sapiens), sequence (P03372 whole entry, looked up, the tested form may be a part): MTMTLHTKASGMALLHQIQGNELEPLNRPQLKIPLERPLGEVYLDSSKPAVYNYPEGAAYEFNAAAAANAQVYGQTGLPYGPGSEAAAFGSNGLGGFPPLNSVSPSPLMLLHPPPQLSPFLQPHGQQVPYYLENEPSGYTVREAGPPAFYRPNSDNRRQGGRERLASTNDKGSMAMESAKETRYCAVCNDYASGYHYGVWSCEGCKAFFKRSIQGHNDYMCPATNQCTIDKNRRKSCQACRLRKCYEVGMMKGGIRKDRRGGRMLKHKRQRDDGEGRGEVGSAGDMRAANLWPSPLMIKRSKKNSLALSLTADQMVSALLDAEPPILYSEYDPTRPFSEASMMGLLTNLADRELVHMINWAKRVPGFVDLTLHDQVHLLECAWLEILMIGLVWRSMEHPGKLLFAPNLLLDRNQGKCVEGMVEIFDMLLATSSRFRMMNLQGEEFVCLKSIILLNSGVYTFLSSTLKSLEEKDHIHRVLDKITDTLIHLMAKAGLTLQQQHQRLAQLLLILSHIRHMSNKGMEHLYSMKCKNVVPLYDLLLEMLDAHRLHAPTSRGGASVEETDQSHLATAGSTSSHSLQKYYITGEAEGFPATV
In short: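 Reporter mRNA induction after 24 hours, detected by fluorescent RT-PCR and capillary electrophoresis, gives the read-out. Cells are HepG2 transiently transfected with GAL4-UAS reporter transcription units responding to chimeric NR-Gal4. Activity is taken as gain of signal over DMSO baseline.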

[6] = molecular target: Steroid hormone receptor ERR1 (Homo sapiens) (UniProt P11474); experiment: ATG_ERRa_TRANS: Attagene TRANS-FACTORIAL HepG2 Assay for human Estrogen-Related Receptor alpha (ERRa) (AID 2282971; active = hit-call score of the fitted dose curve at least 0.9, where 1 is the maximum); settings: HepG2 Attagene TRANS reporter, ERRa transactivation
In short: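 Transfected HepG2, 24 h dosing, ERRa-Gal4 chimera driving GAL4-UAS reporter. Readout: reporter mRNA via RT-PCR plus capillary electrophoresis (fluorescence). Positive direction vs DMSO control.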

[7] = molecular target: X-box-binding protein 1 (Homo sapiens) (UniProt P17861); experiment: ATG_Xbp1_CIS: Attagene CIS-FACTORIAL HepG2 Assay for human X-box Binding Protein 1 (XBP1) (AID 2282972); settings: HepG2 XBP1 cis-element reporter, Attagene multiplex; actives raise or lower the signal
X-box-binding protein 1 (Homo sapiens), sequence (P17861 whole entry, looked up): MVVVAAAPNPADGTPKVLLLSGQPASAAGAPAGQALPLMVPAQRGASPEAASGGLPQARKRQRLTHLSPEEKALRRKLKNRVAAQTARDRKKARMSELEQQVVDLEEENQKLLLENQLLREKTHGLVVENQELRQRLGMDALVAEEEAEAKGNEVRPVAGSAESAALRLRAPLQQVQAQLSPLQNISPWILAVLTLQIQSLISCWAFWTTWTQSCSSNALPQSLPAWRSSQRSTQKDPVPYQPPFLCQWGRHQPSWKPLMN
In short: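 Human hepatoma HepG2, cis-element reporter system, 24 h treatment; mRNA quantified by RT-PCR/CE fluorescence; fit relative to DMSO.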

[8] = ATG_M_19_TRANS: Attagene TRANS-FACTORIAL HepG2 Assay for M19 Transcription Factor (Internal Marker) (AID 2282974; active = hit-call score of the fitted dose curve at least 0.9, where 1 is the maximum); settings: HepG2 Attagene TRANS-FACTORIAL M19 internal marker reporter
In short: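 Multiplexed TRANS format: HepG2 liver cells bearing transient GAL4-UAS reporter units, chemical treatment 24 h, reporter transcripts quantified by RT-PCR plus capillary electrophoresis. DMSO defines baseline.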

[9] = molecular target: Estrogen-related receptor gamma (Homo sapiens) (UniProt P62508); experiment: ATG_ERRg_TRANS: Attagene TRANS-FACTORIAL HepG2 Assay for human Estrogen-Related Receptor gamma (ERRg) (AID 2282977; active = hit-call score of the fitted dose curve at least 0.9, where 1 is the maximum;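 note: hits increase reporter signal over DMSO so potencies reflect activators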); settings: HepG2 Attagene TRANS reporter, ERRg transactivation
Estrogen-related receptor gamma (Homo sapiens), sequence (P62508 whole entry, looked up, the tested form may be a part): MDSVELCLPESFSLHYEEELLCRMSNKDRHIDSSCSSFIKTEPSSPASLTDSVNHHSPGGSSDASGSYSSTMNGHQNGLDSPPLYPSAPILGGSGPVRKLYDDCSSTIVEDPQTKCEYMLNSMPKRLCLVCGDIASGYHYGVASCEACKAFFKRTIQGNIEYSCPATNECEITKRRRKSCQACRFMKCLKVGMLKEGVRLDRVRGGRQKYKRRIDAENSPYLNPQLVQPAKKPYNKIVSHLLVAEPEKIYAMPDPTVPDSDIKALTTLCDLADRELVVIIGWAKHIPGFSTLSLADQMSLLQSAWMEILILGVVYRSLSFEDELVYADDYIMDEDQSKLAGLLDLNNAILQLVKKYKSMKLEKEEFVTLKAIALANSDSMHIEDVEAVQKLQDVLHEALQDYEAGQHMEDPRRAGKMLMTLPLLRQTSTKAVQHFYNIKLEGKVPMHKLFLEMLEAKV
In short: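 Induction of reporter transcripts through a chimeric NR-Gal4 protein is quantified in transfected human HepG2 liver cells after 24 h chemical exposure, using RT-PCR with capillary electrophoresis detection and DMSO as baseline.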

[10] = molecular target: Oxysterols receptor LXR-alpha (Homo sapiens) (UniProt Q13133); experiment: ATG_LXRa_TRANS: Attagene TRANS-FACTORIAL HepG2 Assay for human Liver X Receptor alpha (LXRa) (AID 2282980; active = hit-call score of the fitted dose curve at least 0.9, where 1 is the maximum); settings: HepG2 Attagene TRANS reporter, LXRa transactivation
Oxysterols receptor LXR-alpha (Homo sapiens), sequence (Q13133 whole entry, looked up, the tested form may be a part): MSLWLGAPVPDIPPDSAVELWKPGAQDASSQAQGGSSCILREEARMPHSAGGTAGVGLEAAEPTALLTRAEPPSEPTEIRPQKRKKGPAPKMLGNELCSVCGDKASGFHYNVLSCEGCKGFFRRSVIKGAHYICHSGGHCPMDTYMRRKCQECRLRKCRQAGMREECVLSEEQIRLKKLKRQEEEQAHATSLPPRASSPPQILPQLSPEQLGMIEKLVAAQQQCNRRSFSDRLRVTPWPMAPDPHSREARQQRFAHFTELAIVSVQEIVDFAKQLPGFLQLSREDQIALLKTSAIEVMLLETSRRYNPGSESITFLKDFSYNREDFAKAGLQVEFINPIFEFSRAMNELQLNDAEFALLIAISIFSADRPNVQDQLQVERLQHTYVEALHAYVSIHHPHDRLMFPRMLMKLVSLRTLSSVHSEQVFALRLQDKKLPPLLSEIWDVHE
In short: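 Read-out: reporter transcript levels by RT-PCR plus capillary electrophoresis, fluorescence intensity. Transiently transfected HepG2, exogenous NR-GAL4 chimera, GAL4-UAS reporters; 24 h compound exposure. Activity = increase over DMSO negative control.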

[11] = molecular target: Oxysterols receptor LXR-beta (Homo sapiens) (UniProt P55055); experiment: ATG_LXRb_TRANS: Attagene TRANS-FACTORIAL HepG2 Assay for human Liver X Receptor beta (LXRb) (AID 2282981; active = hit-call score of the fitted dose curve at least 0.9, where 1 is the maximum); settings: HepG2 Attagene TRANS GAL4-LXRb reporter, mRNA
Oxysterols receptor LXR-beta (Homo sapiens), sequence (P55055 whole entry, looked up, the tested form may be a part): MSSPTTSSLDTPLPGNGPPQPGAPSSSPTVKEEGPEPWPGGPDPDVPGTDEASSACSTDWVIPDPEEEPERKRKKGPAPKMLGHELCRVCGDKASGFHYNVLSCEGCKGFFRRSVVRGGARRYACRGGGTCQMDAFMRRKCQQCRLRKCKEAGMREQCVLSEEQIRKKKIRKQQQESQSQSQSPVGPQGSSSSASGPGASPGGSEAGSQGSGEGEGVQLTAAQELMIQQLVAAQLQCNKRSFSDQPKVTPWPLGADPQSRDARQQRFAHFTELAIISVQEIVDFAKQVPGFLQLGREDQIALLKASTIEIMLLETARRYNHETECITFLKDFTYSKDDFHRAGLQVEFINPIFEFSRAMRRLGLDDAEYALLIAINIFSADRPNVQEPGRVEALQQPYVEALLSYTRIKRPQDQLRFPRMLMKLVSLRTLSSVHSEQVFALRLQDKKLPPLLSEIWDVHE
In short: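 After 24 h chemical treatment of transfected HepG2 cells carrying exogenous NR-Gal4 chimeras, reporter mRNA was quantified by fluorescent RT-PCR and capillary electrophoresis; activity taken as increase over DMSO controls.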

[12] = molecular target: Hepatocyte nuclear factor 4-alpha (Homo sapiens) (UniProt P41235); experiment: ATG_HNF4a_TRANS: Attagene TRANS-FACTORIAL HepG2 Assay for human Hepatocyte Nuclear Factor 4 alpha (HNF4a) (AID 2282982; active = hit-call score of the fitted dose curve at least 0.9, where 1 is the maximum); settings: HepG2 HNF4a transactivation reporter, mRNA readout
Hepatocyte nuclear factor 4-alpha (Homo sapiens), sequence (P41235 whole entry, looked up, the tested form may be a part): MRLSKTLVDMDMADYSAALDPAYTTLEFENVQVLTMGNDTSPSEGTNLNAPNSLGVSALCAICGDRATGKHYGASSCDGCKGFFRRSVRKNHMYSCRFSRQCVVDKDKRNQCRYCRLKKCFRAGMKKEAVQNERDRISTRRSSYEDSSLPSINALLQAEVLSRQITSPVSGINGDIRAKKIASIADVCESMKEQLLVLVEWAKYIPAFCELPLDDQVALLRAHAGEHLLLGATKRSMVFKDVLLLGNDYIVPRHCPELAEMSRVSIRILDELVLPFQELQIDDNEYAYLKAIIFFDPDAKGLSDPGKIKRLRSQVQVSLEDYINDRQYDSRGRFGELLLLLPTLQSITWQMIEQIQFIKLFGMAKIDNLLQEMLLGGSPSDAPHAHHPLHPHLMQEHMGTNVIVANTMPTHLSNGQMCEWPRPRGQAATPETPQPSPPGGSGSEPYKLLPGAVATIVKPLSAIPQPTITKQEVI
In short: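 Activity of an exogenous HNF4a–Gal4 fusion scored as induced GAL4-UAS reporter transcripts after 24 h chemical exposure of transfected human HepG2 cells. Read-out via RT-PCR with 6-FAM labelling and capillary electrophoresis; rise over DMSO baseline.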

[13] = ATG_M_06_TRANS: Attagene TRANS-FACTORIAL HepG2 Assay for M06 Transcription Factor (Internal Marker) (AID 2282983; active = hit-call score of the fitted dose curve at least 0.9, where 1 is the maximum); settings: HepG2 Attagene TRANS M06 internal marker reporter
In short: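 Read-out: fluorescent reporter cDNA fragments resolved by capillary electrophoresis after RT-PCR and HpaI cut. Source cells were HepG2 carrying transfected multi-reporter GAL4 constructs, dosed 24 h. Increase over DMSO control analysed.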

[14] = ATG_M_32_TRANS: Attagene TRANS-FACTORIAL HepG2 Assay for M32 Transcription Factor (Internal Marker) (AID 2282984; active = hit-call score of the fitted dose curve at least 0.9, where 1 is the maximum;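 note: transcript level of a background control reporter unit measured by RT-PCR and capillary electrophoresis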); settings: HepG2 Attagene TRANS M32 internal marker reporter
In short: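 Internal background reporter in transfected HepG2: after 24 h chemical exposure, RNA reverse-transcribed, reporter cDNA amplified, fluorescently labelled and HpaI-cut, then sized by capillary electrophoresis. Gain of signal fitted against DMSO control.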

[15] = molecular target: Nuclear receptor subfamily 4 group A member 2 (Homo sapiens) (UniProt P43354); experiment: ATG_NURR1_TRANS: Attagene TRANS-FACTORIAL HepG2 Assay for human Nuclear Receptor Related Protein 1 (NURR1) (AID 2282985; active = hit-call score of the fitted dose curve at least 0.9, where 1 is the maximum); settings: HepG2 Attagene TRANS reporter, mRNA readout
Nuclear receptor subfamily 4 group A member 2 (Homo sapiens), sequence (P43354 whole entry, looked up, the tested form may be a part): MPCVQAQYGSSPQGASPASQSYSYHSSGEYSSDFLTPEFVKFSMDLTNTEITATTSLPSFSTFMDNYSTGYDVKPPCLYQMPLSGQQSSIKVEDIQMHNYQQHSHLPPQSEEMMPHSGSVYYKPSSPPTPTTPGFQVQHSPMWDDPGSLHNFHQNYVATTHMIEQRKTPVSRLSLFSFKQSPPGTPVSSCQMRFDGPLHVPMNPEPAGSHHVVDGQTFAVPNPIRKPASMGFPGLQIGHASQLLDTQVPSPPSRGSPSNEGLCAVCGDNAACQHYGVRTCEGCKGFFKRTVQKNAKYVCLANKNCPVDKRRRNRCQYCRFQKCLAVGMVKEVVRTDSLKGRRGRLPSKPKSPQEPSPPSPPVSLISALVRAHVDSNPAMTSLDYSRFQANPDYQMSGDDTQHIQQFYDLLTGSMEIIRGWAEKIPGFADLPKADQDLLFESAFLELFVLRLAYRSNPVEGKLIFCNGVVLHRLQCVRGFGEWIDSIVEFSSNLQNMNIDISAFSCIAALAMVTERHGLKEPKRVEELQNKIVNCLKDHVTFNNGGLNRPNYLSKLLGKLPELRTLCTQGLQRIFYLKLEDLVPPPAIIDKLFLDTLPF
In short: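 Reporter transcript induction, measured by RT-PCR with fluorescent labelling, HpaI digestion and capillary electrophoresis, after 24 hr dosing of human HepG2 cells transiently expressing an exogenous NR-Gal4 fusion with GAL4-UAS-driven reporters; DMSO as baseline.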

[16] = molecular target: Transcriptional activator Myb (Homo sapiens) (UniProt P10242); experiment: ATG_Myb_CIS: Attagene CIS-FACTORIAL HepG2 Assay for human Myeloblastosis (Myb) Proto-Oncogene Transcription Factor (AID 2282986); settings: HepG2 Attagene CIS-FACTORIAL Myb reporter transcription; actives raise or lower the signal
Transcriptional activator Myb (Homo sapiens), sequence (P10242 whole entry, looked up): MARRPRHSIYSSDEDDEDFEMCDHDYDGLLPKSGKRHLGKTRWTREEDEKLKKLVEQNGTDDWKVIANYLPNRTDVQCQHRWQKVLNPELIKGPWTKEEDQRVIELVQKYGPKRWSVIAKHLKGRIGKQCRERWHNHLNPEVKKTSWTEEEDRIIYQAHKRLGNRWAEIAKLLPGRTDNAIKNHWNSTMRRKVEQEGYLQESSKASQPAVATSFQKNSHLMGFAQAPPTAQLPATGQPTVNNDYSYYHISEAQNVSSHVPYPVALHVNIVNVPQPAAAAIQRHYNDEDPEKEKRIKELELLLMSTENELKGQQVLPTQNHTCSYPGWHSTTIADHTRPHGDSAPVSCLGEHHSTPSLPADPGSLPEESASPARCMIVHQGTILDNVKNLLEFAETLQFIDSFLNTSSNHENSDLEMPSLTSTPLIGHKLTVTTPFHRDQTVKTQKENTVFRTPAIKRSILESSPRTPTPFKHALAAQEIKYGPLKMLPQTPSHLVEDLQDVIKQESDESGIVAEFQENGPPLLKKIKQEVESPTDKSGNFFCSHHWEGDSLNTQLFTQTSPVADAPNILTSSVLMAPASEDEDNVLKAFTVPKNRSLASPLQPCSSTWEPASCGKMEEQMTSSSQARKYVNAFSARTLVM
In short: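 Using HepG2 liver cells bearing transiently transfected cis-promoter reporter constructs, the assay measures induction or loss of reporter mRNA after 24 hours of dosing. Detection used fluorescently labeled RT-PCR products separated by capillary electrophoresis.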

[17] = ATG_VDRE_CIS: Attagene CIS-FACTORIAL HepG2 Assay for human Vitamin D Receptor Element (VDRE) (AID 2282968); settings: HepG2 VDRE cis-reporter transcription, actives raise or lower the signal
In short: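 Readout is VDRE-driven reporter mRNA reflecting endogenous factor activity in human HepG2 cells, sampled 24 h post-dose. Quantification used labelled RT-PCR products separated by capillary electrophoresis; bidirectional analysis relative to DMSO.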

[18] = ATG_GAL4_TRANS: Attagene TRANS-FACTORIAL HepG2 Assay for GAL4 (Internal Marker) (AID 2282976; active = hit-call score of the fitted dose curve at least 0.9, where 1 is the maximum); settings: HepG2 Attagene TRANS GAL4 internal marker reporter
In short: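 RT-PCR/capillary electrophoresis readout of reporter mRNA. HepG2, transient MRTU transfection (GAL4-UAS reporters), 24 h compound exposure. Background-control endpoint, positive direction vs DMSO baseline.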

[19] = molecular target: Glucocorticoid receptor (Homo sapiens) (UniProt P04150); experiment: ATG_GR_TRANS: Attagene TRANS-FACTORIAL HepG2 Assay for human Glucocorticoid Receptor (GR) (AID 2282978; active = hit-call score of the fitted dose curve at least 0.9, where 1 is the maximum;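 note: activators score as hits since higher reporter transcript over DMSO is fitted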); settings: HepG2 Attagene TRANS GR reporter, mRNA transcription
In short: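 Transiently transfected HepG2 cells express chimeric NR-GAL4 proteins acting on GAL4-UAS reporter units. Compounds are applied for 24 h. mRNA induction over DMSO is measured by capillary electrophoresis.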

[20] = molecular target: Bile acid receptor (Homo sapiens) (UniProt Q96RI1); experiment: ATG_FXR_TRANS: Attagene TRANS-FACTORIAL HepG2 Assay for Farnesoid X Receptor (FXR) (AID 2282979; active = hit-call score of the fitted dose curve at least 0.9, where 1 is the maximum;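 note: hits raise reporter mRNA above DMSO so AC50 marks FXR activation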); settings: HepG2 Attagene TRANS FXR-GAL4 reporter transcription
Bile acid receptor (Homo sapiens), sequence (Q96RI1 whole entry, looked up, the tested form may be a part): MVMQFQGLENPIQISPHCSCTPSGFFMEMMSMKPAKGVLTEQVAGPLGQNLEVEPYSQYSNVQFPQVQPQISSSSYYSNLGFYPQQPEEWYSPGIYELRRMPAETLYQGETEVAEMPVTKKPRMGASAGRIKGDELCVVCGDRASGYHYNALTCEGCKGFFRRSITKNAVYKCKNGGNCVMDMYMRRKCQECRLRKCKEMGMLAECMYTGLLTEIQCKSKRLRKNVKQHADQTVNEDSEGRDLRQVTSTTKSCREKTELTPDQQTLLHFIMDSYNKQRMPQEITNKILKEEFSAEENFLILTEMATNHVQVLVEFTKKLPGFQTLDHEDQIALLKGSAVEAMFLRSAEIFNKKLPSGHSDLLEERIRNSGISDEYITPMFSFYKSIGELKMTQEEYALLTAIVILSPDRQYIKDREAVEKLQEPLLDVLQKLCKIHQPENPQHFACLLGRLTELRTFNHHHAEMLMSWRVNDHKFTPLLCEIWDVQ
In short: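 Read-out: fluorescent reporter transcripts quantified by capillary electrophoresis after RT-PCR of total RNA. Source cells were HepG2 transiently carrying chimeric NR-GAL4 plus GAL4-UAS reporter units, dosed 24 h. Activity fitted upward relative to DMSO baseline.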

Compound: COC(=O)c1ccc(C(=O)OC)c(C(=O)OC)c1
- outcome [1]: inactive
- outcome [2]: inactive
- outcome [3]: inactive
- outcome [4]: inactive
- outcome [5]: inactive
- outcome [6]: inactive
- outcome [7]: inactive
- outcome [8]: inactive
- outcome [9]: inactive
- outcome [10]: inactive
- outcome [11]: inactive
- outcome [12]: inactive
- outcome [13]: inactive
- outcome [14]: inactive
- outcome [15]: inactive
- outcome [16]: inactive

Compound: O=C(O)c1ccc2c(c1)C(=O)OC2=O
- outcome [1]: inactive
- outcome [2]: inactive
- outcome [3]: inactive
- outcome [17]: inactive
- outcome [7]: inactive
- outcome [8]: inactive
- outcome [18]: inactive
- outcome [19]: inactive
- outcome [10]: inactive
- outcome [14]: inactive
- outcome [15]: inactive
- outcome [16]: inactive

Compound: CC(c1cc(C(C)(C)C)cc(C(C)(C)C)c1O)c1cc(C(C)(C)C)cc(C(C)(C)C)c1O
- outcome [1]: inactive
- outcome [2]: inactive
- outcome [3]: inactive
- outcome [17]: inactive
- outcome [7]: inactive
- AC50 [20]: 3.42 µM (active)
- outcome [13]: inactive
- outcome [15]: inactive
- outcome [16]: inactive

Compound: Oc1c(Cl)cc(Cl)c(Cl)c1Cl
- outcome [1]: inactive
- outcome [2]: inactive
- outcome [3]: inactive
- AC50 [17]: 59.8 µM (active)
- outcome [5]: inactive
- outcome [7]: inactive
- outcome [10]: inactive
- outcome [11]: inactive
- outcome [12]: inactive
- outcome [13]: inactive
- outcome [16]: inactive

Compound: CCCCOC(=O)C(C)CC (stereo not given)
- outcome [1]: inactive
- outcome [2]: inactive
- outcome [3]: inactive
- outcome [17]: inactive
- outcome [7]: inactive
- outcome [13]: inactive
- outcome [15]: inactive
